VP16 counter: VP16 counterscreen qHTS for inhibitors of ROR gamma transcriptional activity. Drosophila S2 Gal4-VP16 UAS-luciferase, luminescence, 20 h. Potency, µM (series often up to 53.6 µM), without a hit: at the highest dose activity, negative = inhibition, hits mostly inhibitors. actives 3.5% (n = 310,000);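 note: Gal4-VP16 expression switched on by copper sulfate through the metallothionein promoter; nearly all actives have a fitted effect of over 50% in size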
TDP1 block: qHTS Assay for Inhibitors of Tyrosyl-DNA Phosphodiesterase (TDP1); AID 485290, 2010; Potency, µM (series often up to 130 µM), without a hit: at the top dose activity change, negative = inhibition, actives largely listed as inhibitors; actives 0.28% (n = 350,000); recombinant TDP1, AlphaScreen DNA substrate cleavage; Tyrosyl-DNA phosphodiesterase 1 (Homo sapiens), Q9NUW8; note: nearly all actives have a fitted effect of over 40% in size
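Here, a 5' biotin and 3' phosphotyrosine-FITC DNA oligonucleotide reports Tdp1 activity: intact substrate bridges AlphaScreen beads, while cleavage leaves a 3' phosphate and drops signal. All incubations at room temperature.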
TDP1 cell noCPT: qHTS for Inhibitors of human tyrosyl-DNA phosphodiesterase 1 (TDP1): qHTS in cells in absence of CPT. DT40 Tdp1-/- hTDP1 cells, no CPT, ATP luminescence, 48 h. Potency, µM (series often up to 46.2 µM), for the others: at the highest dose activity change, negative = growth inhibition, most hits filed as inhibitors. actives 15% (n = 420,000); note: nearly all actives have a fitted effect of over 55% in size
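Readout: luminescence from CellTiter-Glo after 30 min in the dark at RT. Cells: DT40 Tdp1-/- with stable hTDP1, 400/well. Exposure: compounds alone, ≥48 hr, 37 °C.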
RORg inh: qHTS for inhibitors of ROR gamma transcriptional activity. AID 2551, 2010. Nuclear receptor ROR-gamma (Mus musculus), P51450. Drosophila S2 Gal4-RORgamma UAS-luciferase reporter, 20 h. Potency, µM (doses to about 53.6 µM), for inactives: at the highest dose activity change, negative = inhibition, most hits filed as inhibitors. actives 5.4% (n = 310,000); note: nearly all actives have a fitted effect of over 60% in size
Target sequence (P51450 whole entry, looked up, the tested form may be a part): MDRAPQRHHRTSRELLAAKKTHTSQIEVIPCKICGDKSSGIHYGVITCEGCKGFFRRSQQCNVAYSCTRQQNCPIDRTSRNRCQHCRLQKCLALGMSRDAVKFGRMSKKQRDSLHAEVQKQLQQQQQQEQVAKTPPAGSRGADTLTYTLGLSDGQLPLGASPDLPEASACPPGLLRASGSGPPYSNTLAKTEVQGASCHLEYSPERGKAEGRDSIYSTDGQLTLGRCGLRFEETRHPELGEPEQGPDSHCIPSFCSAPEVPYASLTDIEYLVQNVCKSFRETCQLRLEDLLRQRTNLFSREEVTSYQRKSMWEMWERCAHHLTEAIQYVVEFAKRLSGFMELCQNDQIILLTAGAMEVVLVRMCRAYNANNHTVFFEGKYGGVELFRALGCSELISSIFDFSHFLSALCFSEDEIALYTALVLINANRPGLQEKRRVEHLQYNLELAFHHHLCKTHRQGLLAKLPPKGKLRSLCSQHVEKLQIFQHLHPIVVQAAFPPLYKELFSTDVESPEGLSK
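Stable Schneider cell line, Gal4 DNA-binding domain fused to ROR gamma, UAS-luciferase. Cmpd 1 hr RT → CuSO4 700 uM final → 20 hr RT → luciferase reagent 10 min → luminescence.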
DT40 TDP1 CPT: qHTS for Inhibitors of human tyrosyl-DNA phosphodiesterase 1 (TDP1): qHTS in cells in presence of CPT; Potency, µM (highest dose often 46.2 µM), inactives show at the top dose activity change, negative = growth inhibition, hits mostly inhibitors; actives 12% (n = 420,000); chicken DT40 Tdp1-/-;hTDP1 cells + 20 nM CPT, ATP luminescence, 48 h; note: nearly all actives have a fitted effect of over 55% in size
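Chicken DT40 Tdp1-/- cells stably complemented with human TDP1 were seeded at 400 cells/well in medium containing 20 nM camptothecin, exposed to pin-transferred compounds, and grown at 37 °C for at least 48 hr. Viability was read as ATP luminescence.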
Numbers without * were called inactive; ? = inconclusive; nt = not tested or not shown; [ ] = dose if it differs, or a comment. Rows were chosen to be rich in hits. Some 19% of all compounds tested hit in one or more screens of this group. Calls come from the whole dose curve; as a rule, active = well fitted curve in the direction sought with a large enough effect; inconclusive = small, poorly fitted or top-dose-only effect, or another doubt; inactive = no such curve, though single readings can be large; an effect the other way counts as inactive or inconclusive. % is set by controls: 0 for no effect and ±100 for the full control effect; potency is the fitted concentration of half-maximal effect.

SMILES | VP16 counter | TDP1 block | TDP1 cell noCPT | RORg inh | DT40 TDP1 CPT
CCOC(=O)C1CCCN(CC(=O)/C=C2/N(C)c3ccccc3C2(C)C)C1 (centres undefined) | ? | 0% | 13µM* | 14% | ?
COc1ccc(CN2C(=O)C(C)Nc3ncnc(N4CCc5ccccc5C4)c32)cc1 (centres undefined) | nt | nt | 4.6µM* | nt | 4.6µM*
CCCCCC(=O)O[C@@]1(C(C)=O)CCC2C3CCC4=CC(=O)CC[C@@]4(C)C3CC[C@]21C (some centres undefined) | -11% | -9%[56.1 µM] | ? | 33% | ?
Cc1ccc(-c2nc(CSCC(=O)NCCCN3CCOCC3)c(C)o2)cc1 | -17% | 2% | 9% | -23% | -1%
COc1ccccc1N(C)S(=O)(=O)c1ccc(Cl)c(C(=O)NNC(=O)c2ccccc2O)c1 | ? | -12% | ? | -34% | ?
COc1cc(/C=N/NS(=O)(=O)c2ccc3ccccc3c2)ccc1OCc1ccc(C(=O)O)cc1 | ? | 5% | -4% | -45% | -10%
S=c1[nH]nc(-c2ccc(Br)o2)n1Cc1ccccc1 | 13µM* | 5% | 21µM* | 6.3µM* | ?
CCc1cc2c(=O)c(-c3nc4ccccc4n3C)c(C)oc2cc1OC(C)=O | 1% | nt | ? | -17% | ?
CC(=O)Nc1ccc(NC(=O)c2sc3nc4n(c(=O)c3c2C)CCCCC4)cc1 | -3% | 2% | 10µM* | -10% | 12µM*
Cc1nc2ccccc2n1CCOc1ccccc1 | ? | nt | ? | 1% | ?
Cc1ccc(CNC(=O)CN2C(=O)CSc3c2c(C)nn3-c2ccccc2)cc1 | nt | 6% | 0% | nt | -4%
COc1cccc(OC)c1C(=O)OCC(=O)NC(=O)NCc1ccccc1 | 4% | -1% | ? | ? | -25%
C=CCNc1nc(Nc2ccccc2F)nc(OCC)n1 | 11%[10 µM] | 5% | -26% | 13µM* | ?
N#CC(c1nc2ccccc2nc1N1CCOCC1)S(=O)(=O)c1ccccc1 (centres undefined) | 2% | 3% | 29µM* | 19% | -7%
Cc1ccc(C)c(OCc2nnc(NC(=O)c3ccco3)s2)c1 | 3% | -5% | 0% | -2% | -6%
COCCOC(=O)c1c(C)oc2ccc(NS(=O)(=O)c3ccc(C(=O)O)cc3)cc12 | -1% | -11% | -27% | -25% | -2%
CCN(CC)C(=O)[C@H]1C[C@H](CC(=O)NCc2ccc(OC)c(OC)c2)C(=O)N2CCc3c([nH]c4ccc(Cl)cc34)[C@]12C | nt | 2%[56.1 µM] | 23µM* | nt | ?
NC(N)=N/N=C/c1ccc(Cl)cc1Cl | -1% | 0% | 23µM* | -8% | 16µM*
COc1ccccc1/C=C(/C(=O)NCCCn1ccnc1)c1ccccc1 | -3% | 4% | -17% | 5% | -20%
NC(=Nc1ccccc1)N(c1ccccc1)c1ccccc1 | nt | nt | 13µM* | nt | ?
CC1Cc2ccccc2N1CC(=O)Nc1cc(S(=O)(=O)N2CCOCC2)ccc1Cl (centres undefined) | nt | nt | 23µM* | nt | ?
Cc1sc2ncnc(N3CCCCC3)c2c1C | -8% | -1% | -29% | 1% | ?
Cc1cccc(C)c1OCCCCn1c(C2CC(=O)N(c3ccc(F)cc3)C2)nc2ccccc21 (centres undefined) | nt | 3% | 15µM* | nt | 13µM*
O=C(CN1CCC(C(=O)c2ccc(F)cc2)CC1)Nc1ccc(F)cc1 | ? | 4%[56.1 µM] | ? | ? | ?
O=C(Nc1nc(-c2ccccc2)cs1)C1CCCCN1S(=O)(=O)c1ccc(Cl)cc1 (centres undefined) | -12% | 4% | ? | ? | ?
SMILES | VP16 counter | TDP1 block | TDP1 cell noCPT | RORg inh | DT40 TDP1 CPT
CCC(=O)c1ccc(N2CCN(C(=O)COc3ccc(F)cc3)CC2)c(F)c1 | ? | -4% | 23µM* | 16% | 21µM*
Cc1ccccc1C(c1ccccc1Cl)N(C)C (centres undefined) | nt | nt | ? | nt | 3%
CCOC(=O)c1ccc(N2C(=O)c3[nH]nc(-c4ccccc4)c3C2c2cccs2)cc1 (centres undefined) | nt | 2% | 21µM* | nt | 23µM*
O=S(=O)(c1ccccc1)c1ncc(C(F)(F)F)cc1Cl | 16µM* | -3% | 3.7µM* | 8.9µM* | 4.1µM*
CCOC(=O)c1ccccc1NC(=O)CSc1nnnn1C | -7% | 1%[56.1 µM] | -3% | 35% | -7%
CCN1CCN(c2ccc(S(=O)(=O)N3CCCCC3)cc2NC(=O)c2cccc(C)c2)CC1 | nt | 1% | ? | nt | ?
C[C@H](CO)N1C[C@H](C)[C@@H](CN(C)Cc2ccc(Cl)c(Cl)c2)Oc2c(NC(=O)Cc3ccccc3)cccc2C1=O | nt | 3% | 15µM* | nt | ?
COC(=O)c1ccc(CNC(=O)COC(=O)/C=C/c2cc(OC)c(OC)c(OC)c2)cc1 | nt | 1% | -5% | nt | -1%
COc1ccc(OC)c(CCNC(=O)CCn2c(=O)c3cccn3c3cccnc32)c1 | nt | 3% | 16µM* | nt | ?
Cc1ccc(NC(=O)CCC(=O)NNS(=O)(=O)c2ccccc2)c(C)c1 | -16% | 0% | ? | 0% | ?
Cc1ccc(C(=O)NNC(=O)CSc2nc(N)cc(N)n2)cc1 | -2% | 8% | -17% | -9% | ?
CCN1C(=O)/C(=C\c2cccs2)C(C(=O)OC)=C1C | -3% | 2% | ? | -30% | 1%
CCN(CC)Cc1ccc(OC)c(Cl)c1 | 2% | 5% | -1% | -19% | -4%
CCc1ccccc1OC[C@@H](O)CN[C@H]1CCCc2ccccc21 | 14µM* | 11%[56.1 µM] | 6µM* | 7.1µM* | 16µM*
CCc1ccccc1NC(=O)C1CCN(C(=O)N2CCOc3ccccc32)CC1 | -8% | nt | 21µM* | 7% | ?
CCOc1ccc(CCNC(=O)Cn2c(-c3nonc3N)nc3ccccc32)cc1OCC | -8% | 7% | 13µM* | -3% | 10µM*
CCC(=O)c1ccc(OC(=O)c2cccs2)cc1 | nt | nt | -20% | nt | -15%
COc1ccc(S(=O)(=O)NCCc2csc(-c3ccc(F)cc3)n2)cc1F | nt | 5% | 26µM* | nt | 23µM*
N#Cc1c2nc3ccccc3nc2n2cc(NC(=O)c3ccc(F)cc3)ccc12 | 5% | 3% | 4.6µM* | -3% | 4.1µM*
COc1ccc(COCCN2CCN(S(=O)(=O)c3ccc(C)cc3)CCC2=O)cc1 | -8% | 6% | ? | ? | 21µM*
O=C(COc1cccnc1[N+](=O)[O-])c1ccc(Cl)s1 | ? | 1% | 16µM* | -44% | 16µM*
CC(=O)c1ccc(NC(=O)Cn2c3ncccc3c(=O)n2-c2ccc(C)cc2)cc1 | nt | 3% | 16µM* | nt | 16µM*

Screening data deposited in PubChem BioAssay by National Center for Advancing Translational Sciences (NCATS).
